“And” between values parts separate entries of the source, which are not always exact repeats. Equal entries are not always repeated. About 610 (9.5%) of roughly 6,400 compounds were called active. No stated cut-off is given here; in the data, active means activity change below about -70%; inconclusive means no clear call, values can overlap the other calls; inactive means above that. Shown is part of a subset that was picked to be rich in actives. The source holds several records for some structures; these can differ, active in one and inactive in another.

This assay in a line: Toxoplasma gondii ME49Luc growth in HeLa cells, luciferase, no IFN-y, primary screen (AID 1259421). Particulars: T. gondii ME49Luc in HeLa, 72 h, stronger effect = lower value, concentration not given here.
As to `Cc1ccccc1C(=O)Nc1ccc(C(=O)N2CCCC(O)c3cc(Cl)ccc32)c(C)c1` (centres undefined), the activity change, negative = inhibition was 7.82% (inactive).

Take `CC(=O)O[C@H]1C[C@@]2(C)[C@@H](C[C@@H](O)C3[C@]2(C)CC[C@H]2[C@H](C)[C@H](O)CC[C@]32C)/C1=C(/CCC=C(C)C)C(=O)O` (some centres undefined): the activity change, negative = inhibition is -16.8% (inactive) and -21.5% (inactive).

As to `CC12CCC(C(=O)N(CCCCN3CCN(c4ccccn4)CC3)C1=O)C2(C)C` (centres undefined), the activity change, negative = inhibition is -4.45% (inactive).

`CCCCN(CCCC)C(=O)CN1C[C@H](c2ccc3c(c2)OCO3)[C@@H](C(=O)O)[C@@H]1c1ccc(OC)cc1`: the activity change, negative = inhibition was 2.8% (inactive).

For the compound `O=C(/C=C\n1cnc(-c2cc(C(F)(F)F)cc(C(F)(F)F)c2)n1)NNc1cnccn1`, the activity change, negative = inhibition is -78.8% (active).

In the case of `CC(C)(C)NC(=O)[C@H]1CCC2C3CC[C@H]4NC(=O)C=C[C@]4(C)C3CC[C@@]21C` (some centres undefined), the activity change, negative = inhibition is -5.92% (inactive).

For `CCc1cnn2c(NCc3ccc[n+]([O-])c3)cc(N3CCCC[C@H]3CCO)nc12`, the activity change, negative = inhibition is -74.2% (active).

In the case of `Cc1c(C)n(Cc2ccccc2)c2ccc(C(=O)OCCN(C)C)cc12`, the activity change, negative = inhibition is 11.3% (inactive).

On to `CCOC(=O)C1=C(C)NC(C)=C(C(=O)OC)C1c1cccc([N+](=O)[O-])c1` (centres undefined), for which the activity change, negative = inhibition was 3.95% (inactive) and 4.34% (inactive).

With `OCCOCCN1CCN(Cc2cccc(Oc3ccccc3)c2)CC1`, the activity change, negative = inhibition was 8.65% (inactive).

With `Nc1nc(-c2ccccc2)c(Br)c(=O)[nH]1`, the activity change, negative = inhibition was 3.15% (inactive).

For `CCCC(=O)O[C@@]1(C(=O)COC(C)=O)CC[C@H]2[C@@H]3C[C@H](F)C4=CC(=O)C=C[C@]4(C)[C@]3(F)[C@H](O)C[C@@]21C`, the activity change, negative = inhibition is 6.24% (inactive).

Consider `CCCC(=O)Nc1cccc(NC(=O)c2ccccc2Br)c1`, for which the activity change, negative = inhibition is 17.4% (inactive).

Consider `CCOC(=O)[C@@]1(CCCCCCOc2ccc(Cl)cc2)CO1`, for which the activity change, negative = inhibition is 17.5% (inactive).

`CN1CC[C@@H](c2c(O)cc(O)c3c(=O)cc(-c4ccccc4Cl)oc23)[C@@H]1CO`: the activity change, negative = inhibition was -78.4% (active).

On to `C#C[C@]1(O)CCC2C3CCC4=CC(=O)CC[C@@H]4C3CC[C@@]21CC` (some centres undefined), for which the activity change, negative = inhibition was -16.7% (inactive).

Regarding `COc1cc2ncc(-c3ccccc3)nc2cc1OC`, the activity change, negative = inhibition was -82.6% (active).

Consider `COc1cc(O)c(C(=O)c2ccccc2)cc1O`, for which the activity change, negative = inhibition was 6.03% (inactive).

Regarding `C=C1CCC2C(CC2(C)C)C(=O)CCC1O` (centres undefined), the activity change, negative = inhibition was 4.7% (inactive).

Regarding `CN1C(C(=O)Nc2ccccn2)C(=O)c2sc(Cl)cc2S1(=O)=O` (centres undefined), the activity change, negative = inhibition is 6.43% (inactive).

On to `CN(C)C/C=C/C(=O)Nc1cc2c(Nc3ccc(F)c(Cl)c3)ncnc2cc1O[C@H]1CCOC1`, for which the activity change, negative = inhibition is -87.8% (active).

`Cc1cc(=O)oc2c(C=O)c(O)ccc12`: the activity change, negative = inhibition was 16.5% (inactive).

Regarding `O=C(O)c1cc(Oc2ccc([N+](=O)[O-])cc2)cc(Oc2ccc([N+](=O)[O-])cc2)c1`, the activity change, negative = inhibition was 4.54% (inactive) and 5.04% (inactive).

As to `CCC[C@@H](NC(=O)N1C(=O)C(CC)(CC)[C@@H]1Oc1ccc(C(=O)N2CCN(C)CC2)cc1)c1ccc2c(c1)OCO2`, the activity change, negative = inhibition was 4.37% (inactive).

For the compound `CC(C)C[C@@H](C(=O)N[C@H](C(=O)OC1CCCC1)c1ccccc1)[C@H](O)C(=O)NO`, the activity change, negative = inhibition is -91.3% (active).

On to `Clc1cccc(Nc2nnc(-c3ccccc3)c3ccccc23)c1`, for which the activity change, negative = inhibition is -1.93% (inactive) and 0.598% (inactive).

Regarding `Fc1cc(-c2cccc3ncc(-c4cnn(C5CCNCC5)c4)nc23)cc(F)c1CN1CCOCC1`, the activity change, negative = inhibition is 6.9% (inactive).

As to `CCC[C@H](NC(=O)/C(C#N)=C/c1cccc(Br)n1)c1ccccc1`, the activity change, negative = inhibition is -77% (active).

In the case of `COc1cccc2cc(-c3nc(C4CCC(C(=O)O)CC4)n4ncnc(N)c34)[nH]c12` (centres undefined), the activity change, negative = inhibition is -19.8% (inactive).

Consider `Cc1nc(C)c(-c2ccc(C3CCC(CC(=O)O)CC3)cc2)nc1C(N)=O` (centres undefined), for which the activity change, negative = inhibition is 21.5% (inactive).

Take `CC(C)(N)C(=O)N[C@H](COCc1ccccc1)C(=O)N1CCC2(CC1)CN(S(C)(=O)=O)c1ccccc12`: the activity change, negative = inhibition was 5.12% (inactive).

As for `CCOc1cc2ncc(C#N)c(Nc3ccc(F)c(Cl)c3)c2cc1NC(=O)/C=C/CN(C)C`, the activity change, negative = inhibition is -84.3% (active).

`CC(=O)O.CC(=O)O.[Cl][Pt+2][Cl].[NH-]C1CCCCC1.[NH2-]`: the activity change, negative = inhibition was 1.41% (inactive).

In the case of `Clc1cccc2c1CN(C1=NCCN1)C2`, the activity change, negative = inhibition is 4.53% (inactive) and 6.96% (inactive).

`COc1ccccc1N1CCN(CC(C(=O)NC(C)(C)C)c2ccccc2)CC1` (centres undefined): the activity change, negative = inhibition is 6.24% (inactive).

In the case of `CN1C2CCC1CC(OC(=O)c1c[nH]c3ccccc13)C2` (centres undefined), the activity change, negative = inhibition is 2.23% (inactive).

As to `COC(=O)c1cc(S(C)(=O)=O)ccc1OC`, the activity change, negative = inhibition is 9.8% (inactive).

As to `Cc1[nH]c2ccccc2c1CCNCc1ccc(/C=C/C(=O)NO)cc1`, the activity change, negative = inhibition is -73.2% (active) and -76.5% (active).

For `C#C[C@]1(O)CC[C@H]2[C@@H]3CCc4cc(O)ccc4[C@H]3CC[C@@]21C`, the activity change, negative = inhibition was -81.1% (active).

In the case of `Nc1ccccc1NC(=O)c1ccc(CNC(=O)OCc2cccnc2)cc1`, the activity change, negative = inhibition was -0.731% (inactive) and 6.65% (inactive).

Turning to `CO/N=C(\N)c1ccc(-c2ccc(-c3ccc(/C(N)=N/OC)cc3)o2)cc1`, the activity change, negative = inhibition is 86.4% (inactive).

`CC1CN(CCCn2c3ccccc3c3ccccc32)CC(C)N1` (centres undefined): the activity change, negative = inhibition is -30.6% (inactive).

`Cc1[nH]c(/C=C2\C(=O)Nc3ccccc32)c(C)c1CCC(=O)O`: the activity change, negative = inhibition was 7.07% (inactive).

As to `CC#C[C@]1(O)CC[C@H]2[C@@H]3CCC4=CC(=O)CCC4=C3[C@@H](c3ccc(N(C)C)cc3)C[C@@]21C`, the activity change, negative = inhibition was -77.6% (active) and 19.9% (inactive).

In the case of `O=C(CCc1ccc(O)cc1)c1c(O)cc(O)cc1O[C@@H]1O[C@H](CO)[C@@H](O)[C@H](O)[C@@H]1O`, the activity change, negative = inhibition is 6% (inactive).

Consider `Cn1cc(CNCC2CCN(c3ncc(C(=O)NO)cn3)CC2)c2ccccc21`, for which the activity change, negative = inhibition is -88.1% (active).

As for `CC(C)(C)Cn1c(N)nc2ccc(-c3[nH]c(C(C)(C)C)nc3-c3ccc(F)cc3)nc21`, the activity change, negative = inhibition is -83.7% (active).

Take `O=C(Nc1cccc(Cl)c1)c1ccccn1`: the activity change, negative = inhibition was 154% (inactive).

For the compound `CC1(C)O[C@@H]2CC3C4CCC5=CC(=O)C=C[C@]5(C)[C@@]4(F)[C@@H](O)C[C@]3(C)[C@]2(C(=O)CO)O1` (some centres undefined), the activity change, negative = inhibition was -0.643% (inactive).

Consider `c1cc2c(cc1C1CCCCC1)c1c3n2CCNC3CCC1` (centres undefined), for which the activity change, negative = inhibition was 23.6% (inactive) and 27.3% (inactive).

For the compound `C[C@@H]1CN(Cc2ccc(F)cc2)[C@@H](C)CN1C(=O)c1cc2c(C(=O)C(=O)N(C)C)cn(C)c2cc1Cl`, the activity change, negative = inhibition was -1.84% (inactive).

On to `O=C(Nc1ccccc1-c1cn2c(CN3CCNCC3)csc2n1)c1cnc2ccccc2n1`, for which the activity change, negative = inhibition is -11.3% (inactive).

On to `O=C1C=CC(=O)C2=C1C1c3ccccc3C2c2ccccc21`, for which the activity change, negative = inhibition was -2.66% (inactive).

Regarding `COc1ccc(C(C#N)C(C)C)cc1OC` (centres undefined), the activity change, negative = inhibition is 21.3% (inactive).

In the case of `COc1ccc2c(c1)OCC(Cc1ccc(OC)c(O)c1)C2=O` (centres undefined), the activity change, negative = inhibition is -61% (inactive).

Turning to `Nc1ncnc2c1ncn2C1OC(COP(=O)(O)O)C(O)C1O` (centres undefined) (tested in a mixture with another compound), the activity change, negative = inhibition was 1.1% (inactive).

For `CCN(CCO)CCCOc1ccc2c(Nc3cc(CC(=O)Nc4cccc(F)c4)[nH]n3)ncnc2c1`, the activity change, negative = inhibition was 18.9% (inactive).

For `N[C@@H]1[C@@H](O)[C@H](O)[C@@H](CO)O[C@H]1O`, the activity change, negative = inhibition is 1.35% (inactive).

`O=C(O)[C@H](Cc1ccc(Nc2nccc3ccncc23)cc1)NC1=C(Br)C(=O)C12CCCCC2`: the activity change, negative = inhibition was -35.7% (inactive).

In the case of `O=C(O)CCC1CCC(c2cc(F)ccc2F)(S(=O)(=O)c2ccc(Cl)cc2)CC1` (centres undefined), the activity change, negative = inhibition is 7.06% (inactive).

In the case of `Oc1ccc([C@H]2Oc3cc(O)cc(O)c3C[C@H]2O)cc1`, the activity change, negative = inhibition was 0.946% (inactive).

On to `CC1CNc2c(cccc2S(=O)(=O)N[C@@H](CCCN=C(N)N)C(=O)N2CC[C@@H](C)C[C@@H]2C(=O)O)C1` (some centres undefined), for which the activity change, negative = inhibition is 9.02% (inactive).

With `COC(=O)[C@H](NC(=O)c1cc(-c2ccccc2)nc2ccccc12)c1ccccc1`, the activity change, negative = inhibition is 9.5% (inactive) and 19.2% (inactive).

For `O=c1c2ccccc2nc2n1CCc1c-2[nH]c2ccccc12`, the activity change, negative = inhibition was 249% (inactive).

`CC(C)(O)[C@H]1CC[C@@](C)([C@H]2[C@@H](O)C[C@@]3(C)[C@@H]4C[C@H](O[C@@H]5O[C@H](CO)[C@@H](O)[C@H](O)[C@H]5O)[C@H]5C(C)(C)[C@@H](O[C@@H]6OC[C@@H](O)[C@H](O)[C@H]6O)CC[C@@]56C[C@@]46CC[C@]23C)O1`: the activity change, negative = inhibition is 3% (inactive).

Take `O=C(CN1CCNCC1)NC1CCCCC1`: the activity change, negative = inhibition is -5.36% (inactive).

Turning to `COC(=O)C[C@H]1C(C)(C)C2(O)OC34CC2C(=O)[C@]1(C)C3CC[C@]1(C)C4=CC(=O)O[C@H]1c1ccoc1` (some centres undefined), the activity change, negative = inhibition is -5.47% (inactive).

As to `CC(=O)Nc1nc(C)c(-c2ccc(Cl)c(S(=O)(=O)NCCO)c2)s1`, the activity change, negative = inhibition is -78.9% (active).

For `CC(C)C(=O)Nc1ccc([N+](=O)[O-])c(C(F)(F)F)c1`, the activity change, negative = inhibition was 12.9% (inactive).

Consider `O=C(Nc1cc(C(F)(F)F)cc(C(F)(F)F)c1)c1cc(Cl)ccc1O`, for which the activity change, negative = inhibition is -83.9% (active).

In the case of `COc1cccc(NC(=O)/C=C/c2ccc(Cl)cc2)c1`, the activity change, negative = inhibition is 290% (inactive) and 329% (inactive).

Take `Clc1ccc(COC(Cn2ccnc2)c2ccc(Cl)cc2Cl)cc1` (centres undefined): the activity change, negative = inhibition is -77.4% (active) and -87.9% (active).

Consider `COc1ccc2c(O[C@H]3CC4C(=O)N(C)CCCC/C=C\[C@@H]5C[C@@]5(C(=O)NS(=O)(=O)C5CC5)NC(=O)[C@@H]4C3)cc(-c3nc(C(C)C)cs3)nc2c1C` (some centres undefined), for which the activity change, negative = inhibition was -71.4% (active).

On to `COC(=O)Nc1nc2ccc(Sc3ccccc3)cc2[nH]1`, for which the activity change, negative = inhibition was -42.3% (inactive) and -3.74% (inactive) and -73.8% (active).

The values are drawn from PubChem BioAssay AID1259421 (Broad Institute, 2018).
